Screens as filed in PubChem BioAssay.
This is a sample that favours compounds with a hit; in the whole collection about 2.2% have one here.
ABCB6 inh MLPCN – ABCB6 transporter inhibitors, primary screen, K562-ABCB6 cells, flow cytometry, MLPCN library. ATP-binding cassette sub-family B member 6 (Homo sapiens), Q9NP58. K562-ABCB6 porphyrin accumulation, 1 h; hits give low values. fluorescence ratio to DMSO, % at 10 µM. 360,000 compounds, 0.19% hits;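 active = fluorescence ratio to DMSO below 75%, the collection mean minus 3 SD; inconclusive = too few cells collected in the well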;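 also: signal is porphyrin accumulated inside mitochondria; 100% equals median channel fluorescence of DMSO control wells; lower ratio means ABCB6 inhibition with less porphyrin fluorescence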
Target sequence (Q9NP58 whole entry, looked up): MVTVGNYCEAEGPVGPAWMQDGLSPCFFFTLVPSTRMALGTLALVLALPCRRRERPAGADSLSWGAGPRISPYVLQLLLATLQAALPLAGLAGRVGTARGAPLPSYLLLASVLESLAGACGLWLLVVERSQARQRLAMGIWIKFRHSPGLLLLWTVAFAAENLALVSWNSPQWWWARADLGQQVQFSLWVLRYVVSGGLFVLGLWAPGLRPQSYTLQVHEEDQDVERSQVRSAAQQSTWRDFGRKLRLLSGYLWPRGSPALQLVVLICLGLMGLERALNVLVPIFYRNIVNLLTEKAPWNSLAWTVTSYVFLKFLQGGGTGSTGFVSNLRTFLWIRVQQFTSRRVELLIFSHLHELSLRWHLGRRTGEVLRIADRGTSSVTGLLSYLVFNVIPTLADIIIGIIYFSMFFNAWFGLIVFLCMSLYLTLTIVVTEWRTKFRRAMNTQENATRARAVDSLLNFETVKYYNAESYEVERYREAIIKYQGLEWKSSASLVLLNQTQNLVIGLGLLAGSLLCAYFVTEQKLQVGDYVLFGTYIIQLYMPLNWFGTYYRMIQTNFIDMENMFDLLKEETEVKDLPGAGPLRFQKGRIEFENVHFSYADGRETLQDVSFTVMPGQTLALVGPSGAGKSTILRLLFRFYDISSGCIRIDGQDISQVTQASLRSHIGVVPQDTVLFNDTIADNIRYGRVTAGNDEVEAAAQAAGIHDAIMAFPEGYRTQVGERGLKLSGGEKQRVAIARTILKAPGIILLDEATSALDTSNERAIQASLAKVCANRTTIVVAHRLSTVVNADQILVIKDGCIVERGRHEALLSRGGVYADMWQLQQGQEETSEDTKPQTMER
Myeloid diff MLP – induction of myeloid progenitor differentiation, primary screen, cell-based, flow cytometry, MLPCN library | ER-HoxA9 myeloid progenitors, lysozyme-GFP differentiation | calls only at 10 µM | 360,000 compounds, 1% hits;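 active = normalized GFP-positive differentiation at or above the plate's own cutoff, the solvent-only control mean plus 3 SD; inconclusive = no clear call, values can overlap the other calls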;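 also: cells exposed to compound for four days before flow analysis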
Cardio protect – cardioprotection against H2O2-induced cell death, primary screen, uHTS, H9c2 cells, ATPLite luminescence; H9c2 cardiomyocytes, H2O2 injury protection, 2 h; protection from H2O2 cell death, % at 20 µM; 360,000 compounds, 0.63% hits; AID 588492, 2011;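 active = compounds giving at least 50% protection of heart cells from peroxide-induced death in the single-dose screen, raw or plate-pattern-corrected value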;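 also: 0% = DMSO wells with peroxide and 100% = DMSO wells without peroxide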
iPSC survival up – enhancers of single-cell hiPSC survival, primary screen, ATPlite luminescence; 360,000 compounds, 0.044% hits; 100% = ROCK inhibitor wells, 0% = DMSO; survival enhancement, % at 20 µM; AID 602274, 2012; in the data active = survival enhancement above about 18%;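 also: cells exposed to compounds for 16 hours before the ATP read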
MIN6 prolif – inducers of MIN6 beta-cell proliferation, primary screen, ATP luminescence, uHTS | MIN6 cells proliferation, ATPlite luminescence, 48 h; cells starved in 0.2% serum; 100% = growth in 10% serum | proliferation, % at 10 µM | 330,000 compounds, 0.29% hits | AID 2380, 2010;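 active = compounds whose signal lies at least 3.5 SD above the mean of all wells on their plate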;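 also: 0% = DMSO-treated cells in low-serum medium and 100% = 10% serum control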
Myeloid diff – inducers of myeloid progenitor differentiation, confirmation, cell-based, GFP/Mac1 flow cytometry, cherry pick 01. shares compounds with Myeloid diff MLP. ER-HoxA9 myeloid progenitors, GFP/Mac1 double-positive flow. calls only. 2,300 compounds, 2% hits;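 active = share of green or green-and-red cells above 9 and 9% in run 1 or 4 and 3% in run 2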
GFP autofluor – flagged as fluorescent in myeloid differentiation counter-screen | shares compounds with Myeloid diff MLP | ER-HoxA9 myeloid progenitors, no estrogen, GFP autofluorescence flow cytometry; vehicle wells 0%, positive control 100% | 2,300 compounds, 7.4% hits | fluorescence response, % (concentration not given with the values);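 active = over 5% cells positive for green fluorescent reporter, or over 2% positive for both it and APC stain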;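 also: range taken on the double positive population between DMSO and positive control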
* marks the source's active call; other numbers are inactive results; i = inactive; ? = inconclusive; . = no result given; + = active, no number.

SMILES	ABCB6 inh MLPCN	Myeloid diff MLP	Cardio protect	iPSC survival up	MIN6 prolif	Myeloid diff	GFP autofluor
Cc1cccc(Nc2nc3c(c(=O)n(C)c(=O)n3C)n2Cc2ccccc2)c1	111	i	3	2	.	.	.
COC(=O)C1=C(C)Nc2nnnn2C1c1ccco1 (configuration not stated)	123	.	7	-2	-2	i	0
CC(C)n1nnnc1C1c2ccccc2C(=O)N1Cc1ccco1 (configuration not stated)	104	+	.	-1	.	i	2
Cn1c(Cn2cnc3ccccc32)nc2ccccc21	93	i	-1	-3	-2	.	.
Cc1cccc(OCC(=O)N2CCN(c3nnc(-c4ccccc4)c4ccccc34)CC2)c1	98	i	26	-1	-4	.	.
CCCN(CCC)S(=O)(=O)c1cccc(C(=O)Nc2ccc3c(c2)OCO3)c1	99	i	-2	0	-4	.	.
CC(C(=O)Nc1c2c(cc3c1CCC3)CCC2)N1CCCC1 (configuration not stated)	93	i	2	1	0	.	.
CCOc1cccc(/C=N/NC(=O)c2cc(-c3cccn3C)n[nH]2)c1O	98	+	36	-2	-4	i	0
CS(=O)(=O)Nc1cccc(NC(=O)C2Cc3c(-c4ccccc4)ccnc3O2)c1 (configuration not stated)	96	+	-9	0	.	i	0
CC(=O)Nc1ccc(S(=O)(=O)NCCSCc2ccco2)cc1	96	i	-2	1	-2	.	.
CCn1cc(CN2CCc3c([nH]c4ccccc34)C2c2ccc(F)c(OC)c2)c(C)n1 (configuration not stated)	87	i	12	0	-5	.	.
CN(C)c1ncnc2c1ncn2C1OC(CO)C(O)C1O (configuration not stated)	105	+	6	-3	-3	i	0
Cc1cc(-c2ccccc2)nc2cc(C(=O)NCCCn3ccnc3)nn12	95	i	-2	-4	-1	.	.
C=CCn1c(SCC(=O)Nc2ccccc2OC)nnc1-c1ccco1	.	.	.	.	-2	.	.
COc1ccc(C[C@@H]2CN3C(=NC[C@@H]3C)N2CCNC(=O)c2ccc(C)c(Br)c2)cc1	94	+	4	-6	-8	i	0
Cc1ccc(C(=O)N/C(=C\c2cccc([N+](=O)[O-])c2)C(=O)NCc2ccncc2)cc1	91	i	6	0	0	.	.
CC(C)c1ccc(S(=O)(=O)N2CCN(C(=O)CCc3nc4ccccc4c(=O)[nH]3)CC2)cc1	94	i	44	0	.	.	.
CCCn1ncc(CN2CCC(CO)(Cc3ccc(OC)cc3)CC2)c1C	100	i	-4	-1	-1	.	.
CC(=O)Nc1ccc(C2=CC(=O)C[C@H](c3ccc(Cl)cc3)C2)cc1	95	i	2	2	-2	+	0
O=C(CC1c2cc(F)ccc2C=C(c2ccsc2)N1c1ccc(C#CCCO)cc1)c1ccco1 (configuration not stated)	103	i	.	0	.	i	0
O=C(c1ccc([N+](=O)[O-])o1)N1CCN(c2nc3ccc(F)cc3s2)CC1	101	i	-6	1	-4	i	0
CC(=O)c1ccc(NC(=O)c2ccc([N+](=O)[O-])o2)cc1	97	?	-6	-1	-4	.	.
CCC1=NN(C(=O)Cc2ccc(OC)cc2)C(O)(C(F)(F)F)C1 (configuration not stated)	96	i	-3	1	-1	.	.
Cc1cccc(C2CN(C)CCc3c2cc(O)c(O)c3Cl)c1 (configuration not stated)	99	i	45	5	-8	.	.
CCOC(=O)/C=c1/s/c(=C/c2ccc3cc(OC)ccc3c2)c(=O)n1CC(=O)NCC1CCCO1 (configuration not stated)	99	i	8	0	.	.	.
SMILES	ABCB6 inh MLPCN	Myeloid diff MLP	Cardio protect	iPSC survival up	MIN6 prolif	Myeloid diff	GFP autofluor
Cc1cccc(OCC(=O)OC(C)C(=O)Nc2ccc(S(=O)(=O)N3CCCCC3)cc2)c1 (configuration not stated)	104	i	-8	0	-2	.	.
COc1ccccc1C(=O)NCCC(=O)N1CC(=O)Nc2ccccc21	94	+	10	4	-2	i	0
CC1=Nc2ccc(C)c3nc(C)cc(c23)N1c1ccc(C)cc1	108	+	26	0	-3	i	0
O=[N+]([O-])c1ccccc1SN(Cc1ccccc1)c1ccccn1	124	i	-9	-2	-6	i	0
CC(C)Cn1c2ccccc2c2cc(C(=O)O)ccc21	97	i	4	3	4	.	.
O=C(CCN1CCN(C(c2ccccc2)c2ccccc2)CC1)N/N=C/c1ccc(O)cc1	98	i	11	-1	0	.	.
O=C(CN1C(=O)c2ccccc2C1=O)c1ccccc1	95	i	2	-2	-1	.	.
Cc1cccc(N(CC(=O)NC(C)(C)C)C(=O)CNC(=O)c2cccs2)c1C	96	i	-4	1	0	.	.
Cc1ccc(/C=N/NC(=O)c2ccc(NC(=O)c3ccc(Cl)cc3)cc2)o1	102	i	-3	-1	-2	.	.
O=c1oc2ccccc2nc1/C=C(\O)c1ccc(Br)cc1	92	i	-11	-1	-4	.	.
COc1ccc(C2SCCN2S(=O)(=O)c2ccc(NC(C)=O)cc2)cc1 (configuration not stated)	96	+	-4	0	-2	i	0
O=C(COc1ccccc1Cl)NCCNC(=O)c1ccncc1	93	i	-1	0	5	i	0
O=C(C1CC2CCC1C2)N1CCN(Cc2ccc3c(c2)OCO3)CC1 (configuration not stated)	.	.	.	.	-2	.	.
CCOC(=O)N1CCN(C(=O)C[C@@H]2C[C@@]3(C(=O)OC)CCCCC=C3N(Cc3ccco3)C2=O)CC1	101	i	.	0	.	.	.
